TDP1 cell CPT – qHTS for Inhibitors of human tyrosyl-DNA phosphodiesterase 1 (TDP1): qHTS in cells in presence of CPT; chicken DT40 Tdp1-/-;hTDP1 cells + 20 nM CPT, ATP luminescence, 48 h; Potency, µM (top dose mostly 46.2 µM), actives largely listed as inhibitors; 420,000 compounds, 12% hits; AID 686979, 2013; note: nearly all actives have a fitted effect of over 55% in size
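Cell growth measured by CellTiter-Glo luminescence after a minimum 48 h, 37 C compound exposure with 20 nM CPT in Tdp1-knockout DT40 cells stably expressing hTDP1, seeded 400/well; qHTS titration format.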
HT1080 IDH1KD tx – qHTS for induction of synthetic lethality in tumor cells producing 2HG: qHTS for the HT-1080-IDH1KD cell line | 360,000 compounds, 2% hits | Potency, µM (titrated, usually from 46.1 µM), hits mostly cytotoxic | HT-1080 IDH1 knockdown viability, ATP luminescence, 48 h
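% activity derives from luminescence (CellTiter-Glo), normalised to DMSO and no-cell wells. HT-1080-IDH1KD cells, 750/well, had 48 h compound exposure at 37 °C.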
HT1080NT lethal – qHTS for induction of synthetic lethality in tumor cells producing 2HG: qHTS for the HT-1080-NT fibrosarcoma cell line. 360,000 compounds, 1.6% hits. Potency, µM (titrated, usually from 46.1 µM), hits mostly cytotoxic. AID 686970, 2013. HT-1080-NT fibrosarcoma viability, CellTiter-Glo ATP luminescence, 48 h;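 note: NT is the 2HG producing partner of a matched IDH1 knockdown line; nearly all actives have a fitted effect of over 55% in size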
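HT-1080-NT; 750 cells/well; 5% FBS RPMI; 48 h compound, 37 degrees C; CellTiter-Glo luminescence; curve fitting and curve-class assignment.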
IL1B secr inh – qHTS for Inhibitors of Inflammasome Signaling: IL-1-beta AlphaLISA Primary Screen; THP-1 LPS/ATP IL-1B secretion, AlphaLISA, 16 h; stronger effect = lower value; AID 743279, 2014; activity change, % at 57.5 µM; 360,000 compounds, 4.7% hits; in the data active = activity change below about -50%; inconclusive = mostly about -30% to -49%
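Secreted IL-1B measured by AlphaLISA bead assay after 16 h compound exposure of THP-1 cells; compounds (final up to 57.5 uM) added 1 h before LPS (250 ng/mL) and ATP (1.25 mM) stimulation; lower signal means less secretion.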
ELG1 DNA repair – qHTS screen for small molecules that inhibit ELG1-dependent DNA repair in human embryonic kidney (HEK293T) cells expressing luciferase-tagged ELG1. 330,000 compounds, 2.3% hits. Potency, µM (titrated, usually from 46.1 µM), most hits filed as inhibitors. HEK293T ELG1-luciferase reporter, luminescence, 16 h; DNA damage induced by 5-fluorouridine. AID 504467, 2011; note: nearly all actives have a fitted effect of over 55% in size
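Cells (2,000 per well) received 5-fluorouridine plus test compound or DMSO and were incubated 16 hr at 37 °C, 5% CO2. Luciferase activity was read by luminescence 30 min after ONE-Glo addition; signal suppression marked inhibition of damage-induced ELG1 function.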
TDP1 cell noCPT – qHTS for Inhibitors of human tyrosyl-DNA phosphodiesterase 1 (TDP1): qHTS in cells in absence of CPT; DT40 Tdp1-/- hTDP1 cells, no CPT, ATP luminescence, 48 h; Potency, µM (titrated, usually from 46.2 µM), most hits filed as inhibitors; 420,000 compounds, 15% hits; note: nearly all actives have a fitted effect of over 55% in size
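Camptothecin absent (DMSO only). Human TDP1-complemented DT40 knockout cells, 400 cells/well, 37 °C for minimum 48 hr; ATP measured via CellTiter-Glo, 30 min dark incubation, luminescence.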
Hits are given with their value; n = inactive; u = inconclusive; x = no result shown; [ ] = remark or other dose. Rows were chosen to be rich in hits. Some 19% of all compounds tested hit in one or more screens of this group. Unless noted, calls come from the whole dose curve; as a rule, active = well fitted curve in the direction sought with a large enough effect; inconclusive = small, poorly fitted or top-dose-only effect, or another doubt; inactive = no such curve, though single readings can be large; an effect the other way counts as inactive or inconclusive.

SMILES | TDP1 cell CPT | HT1080 IDH1KD tx | HT1080NT lethal | IL1B secr inh | ELG1 DNA repair | TDP1 cell noCPT
CCc1cc(CNC(=O)c2cccc(OC3CCN(S(C)(=O)=O)CC3)c2)on1 | u | n | 16µM | n | x | u
CCOC(=O)C1(CCOc2ccccc2)CCN(Cc2ccc(OC)cc2)CC1 | 14.6µM | u | u | u | x | 20.6µM
c1ccc(-c2cc3c(N4CCN(c5ccccc5)CC4)ncnc3s2)cc1 | u | n | n | n | u | 18µM
COC(=O)[C@H]1C[C@H](OC(=O)Nc2cccs2)[C@@]2(O)CN(S(=O)(=O)c3ccc(C)cc3)CC2[C@H]1C(=O)OC (stereo partly specified) | u | n | n | -56.0 | x | u
COc1ccc(C(=O)N2CCC3(CCN(C)CC3)CC2)cc1 | n | x | x | x | x | n
CC(C)C[C@@H](CN1CCC[C@@H]1CN1C(=O)C(=O)NC[C@@H]1Cc1ccccc1)N1C[C@H](Cc2ccc(O)cc2)N(CC2CCCCCC2)C(=O)C1=O | u | u | u | -72 | x | u
O=C(O)CSc1nc2c(cnn2-c2ccccc2)c(=O)n1-c1ccc(Br)cc1 | n | n | n | n | n | n
O=C(Nc1nnc(-c2ccccn2)o1)c1cccc(Br)c1 | 21µM | n | n | n | n | u
CCN(CC(=O)Nc1ccc(NC(C)=O)cc1)C(=O)c1c(C)nn(Cc2ccc(C)cc2)c1Cl | n | n | n[9.24 µM] | n | x | n
COc1ccc(-c2sc3ccc(N4CCOCC4)cc3c2C#Cc2ccsc2)cc1 | 18µM | n | n | n | n | u
COC(=O)[C@H](Cc1ccccc1)N(C)S(=O)(=O)c1cccc(S(=O)(=O)N(C)[C@@H](Cc2ccccc2)C(=O)OC)c1 | 14.6µM | n | n | n | u | u
O=C(Nc1cccc(-c2nc3cccnc3s2)c1)c1cccc(Br)c1 | 8.2µM | x | x | x | x | 8.2µM
O=C(N[C@@H]1C/C=C\C[C@H](CC(=O)N(CCO)Cc2ccccc2)C(=O)N[C@@H](Cc2ccccc2)COC1=O)OCC1c2ccccc2-c2ccccc21 | 16µM | n | n | n | n | 16µM
CCCOc1ccc(-c2nc(OC)c3ccccc3n2)cc1 | n | n | n | n | u | n
Cc1ccc(NC(=O)c2nn(C34CC5CC(CC(C5)C3)C4)cc2[N+](=O)[O-])cc1 | 23µM | n | n | n | n | u
C[C@H](NC(=O)[C@@H]1CCCN1C(=O)[C@@H]1CCCN1C(=O)c1cccs1)c1ccccc1 | n | n | n | n | x | n
Cc1ccc(-c2nnc(Nc3cccc(C(F)(F)F)c3)c3ccccc23)cc1S(=O)(=O)N1CCOCC1 | 9.2µM | x | x | x | x | 8.2µM
S=C(NCc1ccco1)N1CCN(c2nc(-c3ccccc3)cs2)CC1 | u | n | n | -73 | u | u
CCOc1ccccc1C1C(C(=O)Nc2ccccc2OC)=C(C)Nc2nc3ccccc3n21 (stereo unspecified) | n | x | x | x | x | n
COc1ccc(S(=O)(=O)N2CCN(Cc3ccccc3)CC2)cc1OC | n | n | n | n | n | u
CCC(=O)N1CCN(c2ccc(NC(=O)c3ccc(Br)o3)cc2)CC1 | n | n | n | -56 | u | n
CC(C)c1ccc(NC(=O)C2(C)Cc3c(-c4ccc5c(c4)OCO5)ccnc3O2)cc1 (stereo unspecified) | 23.1µM | n | n | n | x | u
CCc1ccc(C(=O)c2cn(CC(=O)Nc3cc(OC)ccc3OC)c3nc(C)ccc3c2=O)cc1 | u | x | x | x | x | n
Cc1cnc(C(=O)OCC(=O)c2ccc(F)cc2)cn1 | n | n | n | n | n | n
NS(=O)(=O)c1cc(C(=O)OCC(=O)Nc2ccccc2[N+](=O)[O-])ccc1Cl | n | n | n | n | n | n
SMILES | TDP1 cell CPT | HT1080 IDH1KD tx | HT1080NT lethal | IL1B secr inh | ELG1 DNA repair | TDP1 cell noCPT
CCOc1ccc(CCNC(=O)c2ccc(CS(=O)Cc3ccc(Cl)cc3)o2)cc1 (stereo unspecified) | 16µM | n | n | n | n | u
COc1ccc(NC(=O)CN(C)C(=O)Cc2ccc(-c3ccccc3)cc2)cc1 | n | n | n | n | n | u
COc1ccccc1Cc1c(-c2ccc(C#N)cc2)nc2c(C)cc(Br)cn12 | u | n | n | n | x | u
CN(C)CCNC(=O)/C(=C/c1ccc(-c2cccc([N+](=O)[O-])c2)o1)NC(=O)c1ccccc1 | u | u | u | u | n | u
Cc1cccc(-n2c(N)cc(=O)[nH]c2=S)c1 | u | n | n | n | n | n
CC(=O)Nc1ccccc1N(C)S(=O)(=O)c1ccc(C)cc1 | 23.1µM | u | n | n | u | 23.1µM
COc1cccc(/C=N/NC(=O)c2csc(-n3nc(C)cc3C(F)(F)F)n2)c1 | n | n | n | n | n | u
COc1ccc(C(N)c2csc(Nc3ccc(C(=O)c4ccccc4)cc3)n2)cc1 (stereo unspecified) | u | u | u | n | x | u
COc1cc(/C=C/C(=O)O[C@H]2CC[C@]34C[C@]35CC[C@]3(C)[C@@H]([C@H](C)CCC=C(C)C)CC[C@@]3(C)[C@@H]5CC[C@H]4C2(C)C)ccc1O | n | x | x | x | x | n
Clc1ccccc1-c1nccc(-n2ccnc2)n1 | n | x | x | x | x | n
CCOc1ccc(NC(=O)CN(C)C(=O)c2ccccc2OCc2c(C)noc2C)cc1OCC | u | n | n | n | n | 0.651µM
COC(=O)C1(C)NCCc2c1[nH]c1ccccc21 (stereo unspecified) | n | n | n | n | n | n
COc1ccccc1-c1oc2ccccc2c1C#CC1(O)CCCCC1 | n | u | u | n | n | u
COC(=O)c1c(NC(=O)c2ccccc2)sc(C(N)=O)c1C | n | u | n | n | n | u
Cc1ccc(CN2CCN(c3cccc4[nH]ccc34)CC2)cc1 | 16.4µM | n | n | n | n | u
CSC1=NC(C(Cl)(Cl)Cl)N=C(c2ccccc2)N1 (stereo unspecified) | 2.6µM | 21µM | u | n | u | 3.7µM
CCN(CC)c1ccc(S(=O)(=O)N2CCCCC2)cc1NC(=O)CN1C(=O)NC2(CCCC2)C1=O | n | n | n | u | n | u
O=C(CSc1nc(-c2cccs2)cc(C(F)(F)F)n1)NCCCn1ccnc1 | n | n | n | n | n | n
O=C1CC2(CCN(C(=O)c3ccc([N+](=O)[O-])cc3)CC2)Oc2ccccc21 | u | n | n | n | u | u
O=C(Nc1cc(=O)[nH]c2nc(-c3ccccc3)nn12)c1ccccc1Cl | n | n | n | n | n | 12µM
CN(C)S(=O)(=O)n1cnc([C@@H]2[C@H]3C(=O)OC[C@@H]3C[C@@]23N=CN(Cc2ccccc2)C3=O)c1 | n | n | n | n | u | n
S=C(NCCc1ccccc1)Nc1c(Cl)cccc1Cl | u | n | n | -63.7 | n | 23.1µM
